# Reference: PubChem BioAssay (NCATS)
# Values joined by “and” are separate entries in the source; they are usually repeats but may differ in a detail not shown here. Identical values can stand only once. Inconclusive results are not listed. Values without a mark were called inactive. Active and inactive are the calls of the source. Calls come from the whole dose curve; as a rule, active = well fitted cell-killing curve with a large enough effect; inconclusive = small, poorly fitted or top-dose-only effect; inactive = flat fitted curve, though single readings scatter. Where a SMILES comes first, the peptide text is derived from it.
# Assay: Cellular viability qHTS for adrenocortical cancer (ACC) cell line NCI-H295R (AID 1963990); note: nearly all actives have a fitted effect of over 60% in size
# Conditions: CellTiter-Glo ATP luminescence, 48 h; series mostly up to 46.1 µM; activity change, negative = viability loss: at the top concentration
# Description: PI: Naris Nilubol, MD Surgical Oncology Program, National Cancer Institute (NCI) National Institute of Health (NIH), Bethesda, Maryland Adrenocortical cancer (ACC) is a rare malignancy with poor survival outcomes and few treatment options. Currently, mitotane is the only FDA-approved therapy for ACC. Although adjuvant radiation therapy is rarely utilized, it has the potential to improve survival in select cases. Through a quantitative high-throughput drug screen (qHTS), we identified auranofin (AF), a thioredoxin reductase (TXNRD) inhibitor, as a promising candidate drug. This study aims to evaluate whether AF can enhance the efficacy of radiation therapy in the treatment of ACC. Two human ACC cell lines, SW-13 and NCI-H295R, were screened using the National Center for Advancing Translational Sciences (NCATS) Pharmaceutical Collection (NPC) and the Mechanism Interrogation PlatE (MIPE) library (~4,991 compounds). CellTiter-Glo (Cat # G7570, Promega, Madison, WI) was utilized to measure cell viability. Described herein are the results of the corresponding viability assay.
# PROTOCOL TABLE (as described by Inglese J, Shamu CE and Guy RK. 2007) SEQUENCE No. (e.g., 1, 2, 3, etc.); […] (e.g., Cells, Incubation, Reagent, etc.); VALUE; DESCRIPTION. 1; Cells; 5 uL; white, solid-bottom, 1536-well tissue-culture treated plates. 2; Time; overnight culture at 37C with 5% CO2. 3; Compounds and control; 23 nL; Kalypsis pin tool (Wako USA) equipped with a 1536-well pin head to transfer to the assay plates. 4; Time; 48 hours; 37C with 5% CO2. 5; Reagent; 4 uL; CellTiter-Glo luminescent substrate mix. 6; Time; 20 min at room temperature. 7; Detection; Luminescence; ViewLux plate reader NOTES (numbers refer to Sequence numbers above) 1. NCI-H295R cells were harvested from a T175 flask and resuspended in ITS-supplemented DMEM serum-free medium at a concentration of 300 000 cells/mL. Then 5 uL of resuspended cells were dispensed into each well of white, solid-bottom, 1536-well tissue-culture-treated plates using a multidrop combi dispenser. The plates were covered with stainless steel gasket lids. 2-3. The plates were cultured overnight at 37C with 5% CO2. Twenty-three nL of compounds (eight selected concentrations from the NPC / MIPE) or positive control (10 mM stock of bortezomib) in DMSO was transferred to each well of the assay plate using a pin tool (Kalypsys, San Diego, CA, USA). The final concentration of the compounds in the 5 uL assay volume ranged from 0.5 nM to 46 uM. 4-6. After 48 hours of incubation at 37C and 5% CO2, 4 uL of CellTilter-Glo luminescent substrate mix (Promega, Madison, WI, USA) was added to each well. Then the plates were incubated for 20 minutes at room temperature. 7. After incubation, luminescence was measured using a ViewLux plate reader (PerkinElmer, Waltham, MA, USA) with a clear filter was used to measure the number of metabolically competent cells. To determine compound activity in the qHTS assay, the titration-response data for each sample was plotted and modeled by a four-parameter logistic fit yielding IC50 and efficacy (maximal response) values. Raw plate reads for each titration point were normalized relative to positive control ([…], 100% inhibition) and DMSO-only wells (basal, 0%). REFERENCES: Inglese J, Shamu CE and Guy RK, Reporting data from high throughput screening of small molecule libraries, Nature Chemical Biology, 2007, 3(8): 438-441. doi.org/10.1038/nchembio0807-438.
SMILES,Potency,"activity change, negative = viability loss [%]"
CC(C)Oc1ccc(C(=O)N[C@H](CNC(=O)CN(C)C)Cc2ccc(-c3cn4cccc([C@H](C)O)c4n3)cc2)cc1Cl,0.316 µM (active),
COc1cccc2c1C(=O)c1c(O)c3c(c(O)c1C2=O)C[C@@](O)(C(=O)CO)C[C@@H]3O[C@H]1C[C@H](N)[C@H](OC2CCCCO2)[C@H](C)O1 (stereo not given in full),794 nM (active) and 8.91 µM (active),
C=CC(=O)Nc1cccc(Oc2nc(Nc3ccc(N4CCN(C)CC4)cc3)nc3ccsc23)c1,5.01 µM (active),
CC(=O)N[C@@H](CO)C(=O)N[C@@H](CC(=O)O)C(=O)N[C@@H](CCCCN)C(=O)N1CCC[C@H]1C(=O)O (Ac-SDKP-OH),,10.6
Cc1c(-c2c(-c3ccc(F)o3)sc3ncnc(O[C@@H](Cc4ccccc4OCc4ccnn4CC(F)(F)F)C(=O)O)c23)ccc(OCCN2CCN(C)CC2)c1Cl,1.58 µM (active),
CCOC(=O)NNc1nncc2ccccc12,,-5.6
C[C@@H](O)[C@H]1C(=O)N2C(C(=O)O)=C([C@H]3CCCO3)S[C@H]12,,-3.89
CN(C)c1ccccc1CN1CCCN(Cc2ccccc2N(C)C)C1c1ccncc1,28.2 µM (active),
CC(=O)Nc1ccc(S(=O)(=O)Nc2ccc([N+](=O)[O-])cc2)cc1,,-8.53
O=C(NCC1CCCCN1)c1cc(OCC(F)(F)F)ccc1OCC(F)(F)F (stereo not given),,-7.86
Nc1ccn([C@H]2CC[C@@H](CO)O2)c(=O)n1,,-9.18
Cc1nc2ccccn2c(=O)c1CCN1CCC(C(=O)c2ccc(F)cc2)CC1,,-8
C=CC(=O)Nc1cc2c(Nc3ccc(F)c(Cl)c3)ncnc2cc1C#CC(C)(C)N1CCN(C)CC1,3.16 µM (active),
COc1ccc2[nH]cc(CCNC(C)=O)c2c1,inactive,
C=CC(=O)N1CC[C@@H](Oc2nc(Nc3ccc(N4CCC(N5CCN(C)CC5)CC4)cc3)c(C(N)=O)nc2CC)C1,7.15 µM (active),
CCN(CC)C(=O)C1CN2CCc3cc(OC)c(OC)cc3C2CC1OC(C)=O (stereo not given),,3.43
Cc1ccc(/C=N/NC(=O)c2ccccc2Oc2ccccc2)o1,,-15.5
CC/C(=C(/c1ccc(/C=C/C(=O)O)cc1)c1ccc2[nH]ncc2c1)c1ccc(F)cc1Cl,15.8 µM (active),
CCCCCCCCCCCCCCCCOP(=O)([O-])OCC[N+](C)(C)C,23.1 µM (active),
FC(F)c1nc2ccccc2n1-c1nc(N2CCOCC2)nc(N2CCOCC2)n1,0.562 µM (active),

SMILES,Potency,"activity change, negative = viability loss [%]"
c1ccc(-c2cc(CCC3CCNCC3)c3ccccc3n2)cc1,15.8 µM (active),
Cc1onc(-c2ccc(F)cc2)c1COc1ccc(C(=O)N2CCS(=O)(=O)CC2)cn1,,3.54
NS(=O)(=O)c1cc(-c2nn[nH]n2)c(NCc2cccs2)cc1Cl,,-0.87
CC(COc1ccccc1)NC(C)C(O)c1ccc(O)cc1 (stereo not given),,1.17
C[N+]1(C)[C@@H]2CC(OC(=O)[C@H](CO)c3ccccc3)C[C@H]1[C@@H]1O[C@@H]12 (stereo not given in full),inactive,
Fc1ccc(C(c2ccc(F)cc2)N2CCNCC2)cc1,,-11.8
CCC(C(=O)OCCN(CC)CC)c1ccccc1 (stereo not given),,-1.18
c1ccc(Cn2c(-c3ccc(OCC(C4CCNCC4)n4c(-c5ccccc5)nc5ccccc54)cc3)nc3ccccc32)cc1 (stereo not given),7.08 µM (active),
NCc1ccc(S(N)(=O)=O)cc1,,-10.6
CO[C@@H]1C(N(C)C(=O)c2ccccc2)C[C@H]2O[C@]1(C)n1c3ccccc3c3c4c(c5c6ccccc6n2c5c31)C(=O)NC4=O (stereo not given in full),,-25.4
COc1ccc(-c2cc(C(O)C3CCCCN3)c3ccccc3n2)cc1 (stereo not given),11.2 µM (active),
CCN1CCN(Cc2ccc(NC(=O)Nc3ccc(Oc4cc(NC)ncn4)cc3)cc2C(F)(F)F)CC1,10 µM (active),
Cc1ccc(C(=O)Nc2ccc(CN3CCN(C)CC3)c(C(F)(F)F)c2)cc1C#Cc1cnc2[nH]ncc2c1,5.01 µM (active),
CC(C)OP(=O)(CP(=O)(OC(C)C)OC(C)C)OC(C)C,,-0.803
CCN(CC)CCOC(=O)c1ccc(N)cc1,,7.14
CC1(C)O[C@H]2CC(=O)OC[C@]23[C@H]2CC[C@@]4(C)[C@H](c5ccoc5)OC(=O)[C@H]5O[C@]54[C@]2(C)C(=O)C[C@@H]13,,0.991
Cc1c(F)ccc(C(=O)Nc2cc([N+](=O)[O-])ccc2N2CCN(C)CC2)c1Cl,,0.204
CC(=O)Oc1cccc(O)c1,,-14.3
Cc1c(NC(=O)OCC2COCCN2)cn2ncnc(Nc3ccc4c(cnn4Cc4cccc(F)c4)c3)c12 (stereo not given),31.6 µM (active),
OC[C@H]1O[C@@H](n2cnc3c(=S)nc[nH]c32)[C@H](O)[C@@H]1O,2.31 µM (active),
